High-throughput results deposited in PubChem by Broad Institute.
FGF22 binding – shifts melting point of recombinant human FGF22 | recombinant FGF22 thermal shift, SYPRO orange fluorescence; percent of sucrose octasulfate shift, DMSO zero | activity (Tm shift, normalised), % at 9.99 µM | 1.5% of 340,000 active | AID 651658;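 active = mean Tm shift, scaled 0 neutral to 100 positive control, at about 1.3% or above, every replicate too, limit read from the data; inconclusive = no clear call, values can overlap the other calls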
Target sequence (Q9HCT0 whole entry, looked up): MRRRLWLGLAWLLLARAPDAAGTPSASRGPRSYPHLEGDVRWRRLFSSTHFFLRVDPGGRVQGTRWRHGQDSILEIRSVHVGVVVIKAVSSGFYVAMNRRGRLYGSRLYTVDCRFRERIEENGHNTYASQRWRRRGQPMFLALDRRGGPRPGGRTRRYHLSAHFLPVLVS
DENV2 CPE rescue – inhibitors of DENV2 cytopathic effect. CPE inhibition, % at 9.99 µM. AID 651640. 1.7% of 350,000 active. DENV2-infected cells, cytopathic effect rescue, plate reader; in the data active = CPE inhibition above about 20%, passing the limit was not always enough; inconclusive = no clear call, values can overlap the other calls; tested in BHK-21 cells
ERAP1 HTS inh – ERAP1 (human) enzyme inhibition; Q9NZ08; recombinant ERAP1, Leu-AMC fluorescence, 60 min; inhibition, % at 10.7 µM; 0.15% of 340,000 active; AID 652197;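 active = mean replicate inhibition of at least 30%, or all replicates individually reaching that 30% level; inactive = mean below 30% and not every replicate reaching it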
AF4-AF9 inh – MLL-AF4/AF9 protein interaction inhibition; P42568; AlphaScreen, biotin-AF4 peptide binding to FLAG-AF9; inhibition, % at 10 µM; 0.47% of 350,000 active;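 active = every replicate reaching a set inhibition limit, whatever the replicate mean, cut at about 25% in these data; inconclusive = mean inhibition reaches that limit but some replicates miss it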
RAD52 anneal inh – RAD52 (human) annealing inhibition. inhibition, % at 18.7 µM. recombinant RAD52 DNA annealing, FRET fluorescence. 0.46% of 360,000 active. P43351;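 active = every replicate showing at least 50% inhibition; inconclusive = mean inhibition at least 50% but not in every replicate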
Target sequence (P43351 whole entry, looked up): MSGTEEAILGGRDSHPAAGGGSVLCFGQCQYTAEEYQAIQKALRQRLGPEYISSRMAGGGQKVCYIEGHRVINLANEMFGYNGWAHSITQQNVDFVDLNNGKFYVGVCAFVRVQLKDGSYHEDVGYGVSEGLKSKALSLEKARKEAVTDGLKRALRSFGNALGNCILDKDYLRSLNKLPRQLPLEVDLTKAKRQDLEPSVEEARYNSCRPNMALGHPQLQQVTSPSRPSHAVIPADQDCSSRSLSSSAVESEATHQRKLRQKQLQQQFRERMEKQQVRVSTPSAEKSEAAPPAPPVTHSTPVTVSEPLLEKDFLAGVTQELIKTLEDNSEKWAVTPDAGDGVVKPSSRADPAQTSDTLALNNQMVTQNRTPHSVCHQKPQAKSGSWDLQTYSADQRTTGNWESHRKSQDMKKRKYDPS
Hits are given with their value; - = inactive; ? = inconclusive; . = no result given; + = active, no number. Most compounds without a hit are left out; they make up all but 4% or so of the library.

SMILES	FGF22 binding	DENV2 CPE rescue	ERAP1 HTS inh	AF4-AF9 inh	RAD52 anneal inh
COC(=O)[C@H]1[C@H](CO)[C@H]2Cn3c(ccc(C4=CCCCC4)c3=O)[C@@H]1N2Cc1ccccc1OC	.	-	-	-	-
Cn1cnc([N+](=O)[O-])c1Sc1ccc([N+](=O)[O-])cc1	43.4	-	-	-	-
CCCN1[C@@H]2Cn3c(ccc(-c4ccc(F)cc4)c3=O)[C@H]1[C@@H](C(=O)OC)[C@@H]2CO	-	-	-	-	53.5
COc1cc(C(=O)NN=Cc2ccc(N(CCCl)CCCl)cc2)cc(OC)c1OC	44	-	-	-	-
COC(=O)[C@@H]1[C@@H](CO)[C@@H]2Cn3c(ccc(-c4ccccc4F)c3=O)[C@H]1N2CC1CCCC1	-	-	-	-	-
O=c1ccc2cc(O[C@@H]3O[C@@H](CO)[C@H](O)[C@@H](O)[C@@H]3O)c(O)cc2o1	-	-	+	-	-
COC(=O)[C@@H]1[C@@H](CO)[C@@H]2Cn3c(ccc(C4=CCCCC4)c3=O)[C@H]1N2Cc1cccnc1	-	-	-	-	-
CCCNC(=O)[C@@H]1[C@@H](CO)[C@@H]2Cn3c(cccc3=O)[C@H]1N2CCC	-	-	-	-	-
CC=Cc1ccc2n(c1=O)C[C@H]1[C@H](CO)[C@@H](C(=O)O)[C@@H]2N1S(=O)(=O)c1ccccc1C (mixture of isomers)	-	-	-	-	-
CN(C)CC#Cc1ccc([C@@H]2[C@@H](CO)N3CCCCN(C(=O)Cc4ccccn4)C[C@H]23)cc1	-	-	-	-	61
CCOC(=O)[C@]12Cc3cc(OC)ccc3[C@H]1N(CCC(=O)OC)C(=O)c1cc(OC)ccc12	-	-	-	-	-
O=C(O)[C@@H]1[C@@H](CO)[C@@H]2Cn3c(ccc(-c4ccncc4)c3=O)[C@H]1N2C(=O)C1CCC1	-	-	-	-	-
CNCCc1ccc(OC)c(OC)c1	-	51	-	-	-
O=C1NC(=O)C(=Cc2ccc(OCC(=O)N3CCOCC3)cc2)C(=O)N1	-	63.7	-	-	-
N#CC1=C(N)Oc2c(c(=O)oc3ccccc23)C1c1ccc([N+](=O)[O-])o1 (stereo not given)	43.3	-	-	-	-
CNC(=O)Oc1cc2c(cc1C(C)(C)C)CCC2	43.6	-	-	-	-
C[N+]1(C)[C@@H]2CC[C@H]1CC(OC(=O)C(CO)c1ccccc1)C2 (stereo not given in full)	-	-	-	-	-
O=[N+]([O-])c1ccc(C(c2ccc([N+](=O)[O-])cc2)c2ccc([N+](=O)[O-])cc2)cc1	-	-	-	-	-
C1CCC2CCCCC2C1 (stereo not given)	-	33	-	.	-
COC(=O)[C@@H]1[C@@H](CO)[C@@H]2Cn3c(ccc(-c4ccc(F)cc4)c3=O)[C@H]1N2Cc1cccnc1	-	-	-	-	-
Oc1cccc2nc3ccccc3nc12	-	110.9	-	-	-
CCCN1[C@@H]2Cn3c(cccc3=O)[C@H]1[C@@H](C(=O)N(C)C)[C@@H]2CO	-	-	-	-	-
C[C@H]1C[C@@H](C)C(=O)[C@@H]([C@H](O)CC2CC(=O)NC(=O)C2)C1	-	124	-	-	-
O=S1(=O)CCN(CCc2c[nH]c3ccccc23)CC1	43	-	-	-	-
CN(C(=O)Oc1cccc2ccccc12)C1C=CCC1 (stereo not given)	43.5	65.0	-	-	-
SMILES	FGF22 binding	DENV2 CPE rescue	ERAP1 HTS inh	AF4-AF9 inh	RAD52 anneal inh
COC(=O)[C@H]1[C@H](CO)[C@H]2Cn3c(ccc(-c4ccccc4OC)c3=O)[C@@H]1N2Cc1ccccc1	.	.	.	-	-
CN(c1ccc(O)cc1)c1ccc([N+](=O)[O-])c2nonc12	-	-	-	27	-
CCCCCCn1c(=O)c(C(=O)Nc2cnccn2)c(O)c2ccccc21	43.1	-	-	-	-
COc1cc2c(cc1OC)-c1c(OC)c(OC)cc3c1[C@H](C2)[N+](C)(C)CC3	-	-	79.4	-	-
NC(=S)/N=C/c1c(O)[nH]c(=O)[nH]c1=O	42.9	-	-	-	-
Nc1ccc(CCN2CCCC2)cc1	-	-	-	?	94.2
CC(C)(C)NS(=O)(=O)c1ccc(OCC(=O)N2CCN(Cc3ccccc3)CC2)cc1	44.1	-	-	-	-
CCCC#Cc1ccc([C@H]2[C@H]3CN(C(=O)Cc4ccccn4)CCCCN3[C@H]2CO)cc1	-	21	-	-	-
O=C(O)c1cccc2c1NC(c1cccc([N+](=O)[O-])c1)C1CC(Sc3ccccc3[N+](=O)[O-])C(Cl)C21 (stereo not given)	-	-	-	27	-
COC(=O)[C@@H]1[C@@H](CO)[C@@H]2Cn3c(ccc(C4=CCCC4)c3=O)[C@H]1N2CC1CCCC1	.	-	-	-	-
O=C(c1ccc2c(c1)ncn2-c1ccc(F)cc1F)N1CCC2(CC1)OCCO2	44.0	-	-	-	-
COC(=O)[C@H]1[C@H](CO)[C@H]2Cn3c(ccc(C4=CCCC4)c3=O)[C@@H]1N2S(=O)(=O)c1cn(C)cn1	-	-	-	-	-
COC(=O)[C@H]1[C@H](CO)[C@H]2Cn3c(ccc(C4=CCCCC4)c3=O)[C@@H]1N2C(=O)CC1CC1	-	-	-	-	-
CC=Cc1ccc2n(c1=O)C[C@H]1[C@H](CO)[C@@H](C(=O)OC)[C@@H]2N1S(=O)(=O)c1cccc(C)c1 (mixture of isomers)	-	-	-	-	-
Oc1ccc2c3c1OC1c4[nH]c5ccccc5c4C[C@@]4(O)C(C2)N(CC2CC2)CC[C@]314 (stereo not given in full)	-	-	-	.	-
c1ccc(C2(NC3=NCCO3)CCCCC2)cc1	43	-	-	-	-
OC(CCNCCc1c[nH]c2ccccc12)C(F)(F)Cl (stereo not given)	44	-	-	-	-
O=c1[nH]c2cc(Cl)ccc2n1C1CCN(Cc2ccc(-c3nc4ccccc4nc3-c3ccccc3)cc2)CC1	-	-	-	-	-
O=[N+]([O-])c1ccc(N2CCCCCC2)c2nonc12	-	-	-	-	-
Clc1cc(Cl)c(-c2cc(Cl)c(Cl)cc2Cl)cc1Cl	-	23.1	-	.	-
Cc1ccc2nc(-c3ccc(CN4CCC(n5c(=O)[nH]c6cc(Cl)ccc65)CC4)cc3)c(-c3ccccc3)nc2c1	-	52	-	.	-
O=C(Cc1cccnc1)N1CCCCN2[C@H](CO)[C@H](c3ccc(/C=C/c4ccccc4)cc3)[C@@H]2C1	-	-	-	-	-
O=C(Cc1cccnc1)N1CCCCN2[C@H](C1)[C@H](c1ccc(C#CC3CC3)cc1)[C@@H]2CO	-	-	-	-	-
CC1(C)CC(=O)CC(C)(C)N1O	45	-	-	-	-
CN(C)CC#Cc1ccc([C@@H]2[C@H](CO)N3CCCCN(C(=O)Cc4ccccn4)C[C@@H]23)cc1	-	-	-	-	-
CN(C)c1ccc(-[n+]2c(-c3ccccc3)cc(-c3ccccc3)cc2-c2ccccc2)cc1	-	.	-	31	-
O=c1[nH]c2ccccc2n1C1CCN(C(c2cccc3ccccc23)c2nnnn2Cc2ccccc2)CC1 (stereo not given)	-	-	-	-	-
COc1cc(C2(C#N)CCN(C)CC2)cc(OC)c1OC	43.0	-	-	-	-
